High-throughput results from PubChem.
ALOX12 inhib = blocks human 12-lipoxygenase activity. P18054. purified 12-hLO, xylenol orange hydroperoxide absorbance. Potency, µM (highest dose often 57.1 µM), without a hit: top-dose activity change, negative = inhibition, actives largely listed as inhibitors. hit rate 0.12% among 150,000. AID 1452; active = well fitted inhibition curve with a large enough effect; inconclusive = small, poorly fitted or top-dose-only effect; also: potency is read from the fitted curve at half-maximal effect; nearly all actives have a fitted effect of over 55% in size
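Hydroperoxide formation by human 12-lipoxygenase from 40 uM arachidonic acid was followed colorimetrically via ferric-xylenol orange complex, using the 573/405 nm absorbance ratio. Enzyme concentration was 150 nM, with 30 min reaction at room temperature.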
HPGD block = blocks human HPGD enzyme activity. purified HPGD, NADH fluorescence kinetic, PGE2 substrate. Potency, µM, without a hit: top-dose activity change, negative = inhibition, actives largely listed as inhibitors. hit rate 4.3% among 150,000. AID 894; also: potency is read from the fitted curve at half-maximal effect
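NADH formation kinetics: reaction with 30 uM PGE2 and 1 mM NAD+ (final), 20 nM enzyme, Tris-HCl pH 8 with Tween 20, after 15 min compound preincubation at room temperature. Fluorescence change, last versus first of five reads.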
PNC inhibitor = blocks assembly of the perinucleolar compartment. PC3M PTB-GFP, PNC prevalence imaging, 16 h; hits give low values. hit rate 3.1% among 140,000. activity change (PNC), negative = inhibition, % at 10 µM;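 active = readout at or below -70, meaning at least 70% loss of cells showing the perinucleolar compartment, a nuclear body marking cancer cells; inconclusive = readout between -30 and a set limit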;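 also: plate controls were DMSO wells for no effect and camptothecin positive control wells for full effect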
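PC3M cells stably expressing PTB-GFP, 750–1000 cells/well, treated 16 h at 37 °C with compound (23 nl of library stock), in duplicate. After paraformaldehyde fixation and Hoechst stain, imaged at 20x; PNC prevalence scored by image analysis.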
ALDH1A1 inh = inhibitors of human aldehyde dehydrogenase 1A1; P00352; Purified ALDH1A1, NADH fluorescence, propionaldehyde substrate; Potency, µM (highest dose often 75.3 µM), without a hit: at the top dose activity, negative = inhibition, most hits filed as inhibitors; hit rate 7.3% among 220,000; AID 1030;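 also: potency is read from the fitted curve at half-maximal effect; plate controls were no enzyme wells and a reference inhibitor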
Target sequence (P00352 whole entry, looked up): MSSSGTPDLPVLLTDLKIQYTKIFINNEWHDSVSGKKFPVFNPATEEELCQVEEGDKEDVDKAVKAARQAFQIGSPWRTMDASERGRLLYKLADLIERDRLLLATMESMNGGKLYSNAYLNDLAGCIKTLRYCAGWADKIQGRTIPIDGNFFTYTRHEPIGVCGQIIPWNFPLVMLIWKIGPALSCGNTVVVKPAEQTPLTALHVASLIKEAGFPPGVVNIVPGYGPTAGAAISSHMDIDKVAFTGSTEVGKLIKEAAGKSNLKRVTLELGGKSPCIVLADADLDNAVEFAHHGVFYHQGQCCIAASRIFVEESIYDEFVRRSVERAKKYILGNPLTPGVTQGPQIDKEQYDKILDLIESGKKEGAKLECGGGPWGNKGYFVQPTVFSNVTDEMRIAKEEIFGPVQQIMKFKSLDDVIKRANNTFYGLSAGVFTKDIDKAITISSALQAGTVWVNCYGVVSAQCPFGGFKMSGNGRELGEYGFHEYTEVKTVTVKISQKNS
Lamin A splicing = LMNA splicing modulation; hit rate 0.01% among 200,000; Potency, µM (doses to about 46.1 µM), for inactives: at the highest dose ratio change, negative = inhibition, actives largely listed as inhibitors; HeLa LMNA splicing GFP/RFP minigene ratio, 48 h; AID 1487; active = well fitted inhibition curve with a large enough effect in the signal ratio, with a control signal flat, not every such curve was filed as active; inconclusive = small, poorly fitted or top-dose-only effect, or effect the other way, or a change in a side signal; the % refers to the signal ratio; also: potency is read from the fitted curve at half-maximal effect
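Read-out is the ratio of GFP to DsRed2 object intensity, acquired by 488 nm laser-scanning cytometry on HeLa lamin A-EGFP minigene reporter cells. Compound incubation 48 hrs at 37 °C in Opti-MEM with 2% FBS; DMSO 0.5% final.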
The depositor's hits bear a star; u = inconclusive; x = no result shown; [ ] = remark or other dose. Rows were chosen to be rich in hits. Some 10% of all compounds tested hit in one or more screens of this group. Unless noted, calls follow the shape of the dose curve; as a rule, active = well fitted inhibition curve with a large enough effect (not every such curve was filed as active); inconclusive = small, poorly fitted or top-dose-only effect, or another doubt; inactive = no such curve, though single readings can be large or run the other way. Unless noted, % is scaled to controls: 0 for no effect and ±100 for the full control effect.

SMILES	ALOX12 inhib	HPGD block	PNC inhibitor	ALDH1A1 inh	Lamin A splicing
NS(=O)(=O)c1ccc(NC(=S)NC(=O)c2ccc(-c3ccccc3)cc2)cc1	-1%	-29%	48	2µM*	-15%
CSCCOC(=O)C1=C(C)Nc2ccc(C)cc2S1	-17%	-14%	u	14µM*	3%
Cn1c(=O)c2c(SCC(=O)Nc3ccccc3C(F)(F)F)nc(C3CCCC3)nc2n(C)c1=O	x	x	x	x	13%[46 µM]
CN(c1ccccc1)c1ccc(/C=C/[N+](=O)[O-])cc1	-3%	32µM*	7	8.9µM*	u
Cc1ccc(N2C(=O)CSC2=S)cc1C	x	x	x	u	-2%[46 µM]
COc1cc(C(=S)N2CCCC2)cc(OC)c1O	2%	20µM*	u	-99%	13%
COC(=O)C1CCN(C(=O)COc2ccc(Cl)cc2)CC1	4%	0%	-8	-15%	6%
CC(=O)NS(=O)(=O)c1ccc(NC(=S)NC(=O)CC(C)C)cc1	x	x	x	9%	4%[46 µM]
O=S(=O)(O)CCCc1cccc2ccccc12	1%[11.4 µM]	-4%	x	-1%[13.5 µM]	x
COC(=O)c1ccc(N2C(=O)CC(SCCN)C2=O)cc1 (stereo unspecified)	-1%	-6%	1	13µM*	-7%
CCOC(=O)Cn1c(=N)n(CCOc2ccc(Br)cc2)c2ccccc21	x	x	x	10%	x
C/C(CC(=O)Nc1cc(Cl)ccc1Cl)=N\NC(N)=S	u	-6%	45	13µM*	u
Clc1ccc(-c2nnc(SCc3ccon3)o2)c(Cl)c1	-10%	u	u	0%	21%
CCOC(=O)C1=C(CSc2nc(CC)c(C)cc2C#N)OC(N)=C(C#N)C1c1ccccc1 (stereo unspecified)	-16%	-22%	-7	u	7%
CN(C)C(=O)c1ccc(-c2cc(NCc3cccnc3)ncn2)cc1	x	x	x	u	-10%
CC1=C(C(=O)O)N2C(=O)C(NC(=O)C(N)c3ccc(O)cc3)C2SC1 (stereo unspecified)	-5%	-17%	x	-7%	x
O=C1/C(=C/c2cccs2)COc2ccccc21	1%	25µM*	-20	-8%	-9%
COc1ccc(-c2cc(=O)oc3cc(OC(C)C(=O)O)ccc23)cc1 (stereo unspecified)	-3%	u	6	u	5%
COCCCNC(=O)c1ccc(-n2nc(C(F)(F)F)cc2-c2cccs2)cc1	1%	14µM*	16	20µM*	u
CC(=O)c1cccc(NC(=O)c2ccc3c(=O)n4c(nc3c2)CCCCC4)c1	x	x	x	5µM*	x
Cc1ccc(CCNC(=O)c2cc3cc4cc(C)ccc4nc3s2)cc1	x	x	x	x	2%[46 µM]
O=C(CSc1nnc(-c2cccnc2)n1-c1ccc(SC(F)F)cc1)N1CCCc2ccccc21	2%	-2%	28	20µM*	2%
COCCNC(=O)C1CCN(S(=O)(=O)c2ccccc2)CC1	-5%	25µM*	11	0%	-5%
COc1cc(OC)cc(C(=O)N/N=C/c2ccc(OC)c(COc3ccc(F)cc3)c2)c1	-6%	u	u	u	u
Cc1cc(-c2nnc(-c3ccccc3)c(-c3ccccc3)n2)c(C)o1	-9%	u	-4	6.3µM*	19%
SMILES	ALOX12 inhib	HPGD block	PNC inhibitor	ALDH1A1 inh	Lamin A splicing
COc1ccc(N(CC(=O)NCCSC2CCCCC2)S(C)(=O)=O)c(OC)c1	-5%	22µM*	u	14µM*	-6%
Cc1cc(C)n(-c2nc(C)nc3c2cnn3-c2ccccc2)n1	3%	u	-96*	1%	-7%
Cc1nn(-c2ccccc2)c(Cl)c1/C=C1/C(=N)N2N=C(C(C)C)SC2=NC1=O	-1%	22µM*	u	u	-10%
COc1ccc(-c2nnc(SCc3cc(C)ccc3C)n2N)cc1	-4%	u	72	22µM*	-1%
O=C(c1cccs1)N1CCN(Cc2ccccn2)CC1	x	x	x	15µM*	x
Cc1[nH]c2ccccc2c1C(=O)CN1CCN(C2CCCCC2)CC1	-10%	-8%	u	13µM*	8%
CCCN(C(=O)Cn1ncc2c([nH]c3ccccc32)c1=O)c1ccc(F)cc1	x	x	x	x	0%[46 µM]
COCC(=O)N1CCC2(CCCN(c3ccncc3)C2)CC1	-1%	-5%	x	2%	x
Cc1nn(-c2ccccc2)c2c1C(c1ccc(Br)s1)C(C#N)=C(N)O2 (stereo unspecified)	x	x	x	3.2µM*	x
Cc1cc(C)nc(N(C#N)Cc2ccccc2Cl)n1	0%	-3%	58	14µM*	4%
CNc1nc(-c2ccccc2C(F)(F)F)nc2ccccc12	6%	-9%	x	3%	17%
Cc1ccc(C(=O)C2=C(O)C(=O)N(c3ncccn3)C2c2cccc(Cl)c2)o1 (stereo unspecified)	12%	-12%	1	13µM*	2%
CCOC(=O)c1cc(S(=O)(=O)Nc2ccc(OC(F)(F)F)cc2)[nH]n1	x	x	x	x	8%[46 µM]
O=C(NCC1CCCO1)c1ccc(COc2ccc(Cl)cc2)cc1 (stereo unspecified)	x	x	x	5%	x
Cc1ccc(-n2ncc3c(=O)[nH]c(SCC(=O)N4CCCC4)nc32)cc1C	3%	16µM*	21	-1%	6%
CCCOc1ccc(N2C(=O)CC(SC(=NCC)NCC)C2=O)cc1 (stereo unspecified)	-1%	-3%	u	-3%	1%
C(=N\Nc1nc2ccccc2[nH]1)/c1cccs1	u	x	4	2.8µM*	-2%
Cc1ccc(-c2nnc(-c3ccccc3)c(-c3ccccc3)n2)cc1	2%	-8%	0	u	-16%
Cc1cccc(NC(=O)CC(C)(C)C)c1	-1%	16µM*	u	-2%	-4%
CCN(CC)S(=O)(=O)c1ccc(NC(=S)NC(=O)CC(C)C)cc1	-6%	-15%	-83*	-13%	u
COc1ccc(N2C(=O)CCC(C(=O)NCc3ccccn3)C2c2ccc(F)cc2)cc1 (stereo unspecified)	5%	1%	-4	4%	12%
